From PubChem BioAssay (NCI) come the findings set out here.

This is part of a sample that, as a whole, favours compounds with a hit. Of some 83,000 tested, about 20% had one in any assay.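 Growth was measured after 48 h exposure to one concentration of compound in 96-well plates. Values under 10 count as active.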 The source made the active and inactive calls.

One assay deals with CCRF-CEM leukemia. The experiment in a line: NCI-60 one-dose screen, 48 h (100 = growth as untreated, 0 = no growth, -100 = all killed). The settings on record: 10 µM unless noted.
Regarding `O=c1cc(Cc2ccc([N+](=O)[O-])cc2)[nH]c(=O)[nH]1`, the growth is 91.1% (inactive).

Take `Cc1csc(NC(c2ccccc2)c2c(C)nc3ccccn23)n1` (configuration not stated): the growth was 101% (inactive).

With `Cc1ccc(/C=C2\CN(C(=O)CCN3CCC(=NO)CC3)C/C(=C\c3ccc(C)cc3)C2=O)cc1`, the growth was 1.97% (active).

For `O=C1Nc2ccc3c(c2/C1=C\c1cc2c(cc1Br)OCO2)OCO3`, the growth is 10% (active).

Turning to `CCN(CC)c1ccc(CNc2ccnc3ccccc23)cc1`, the growth was 53.3% (inactive).

In the case of `CN(CCCCN(C[C@H]1Cc2ncccc2CN1)[C@H]1CCCc2cccnc21)C1CCC(F)(F)CC1`, the growth was 88.3% (inactive).

As to `O=[N+]([O-])c1ccc(OCCCOc2ccccc2)cc1`, the growth is 105% (inactive).

With `N#C/C(=C1C=C/C(=N/O)C(Cl)=C/1)c1ccc(Cl)cc1`, the growth was 7.1% (active).

On to `CCCCC(CC)OC(=O)C(Br)CC` (configuration not stated), for which the growth is 109% (inactive).

For `C=C[C@@H]1C[C@@H]2Cc3c(C)cc(C)cc3N1O2`, the growth is -61.1% (active).

With `C=C[C@@H]1C[C@@H]2Cc3ccccc3N1O2`, the growth is -50% (active).

Consider `CC(=O)OC[C@]12CC[C@H]3[C@@H](C[C@H]4O[C@]45CC=CC(=O)[C@]35C)[C@]1(O)CC[C@@]2(O)[C@@](C)(O)C1CC(C)=C(C)C(=O)O1` (some centres not stated), for which the growth was -8.89% (active).

For the compound `COC(=O)c1cc2cc(-c3ccc(OC)cc3)cnc2[nH]1`, the growth is 22.3% (inactive).

Consider `O=C(Nc1cccc(-n2cc(-c3ccncc3)c(-c3ccc(Cl)c(O)c3)n2)c1)Nc1cc(C(F)(F)F)cc(C(F)(F)F)c1`, for which the growth was -16% (active).

With `C[n+]1c(/C=C/c2c(O)ccc3ccccc23)ccc2ccccc21`, the growth is 10.2% (inactive).

Consider `COc1ccc(-c2cn(-c3cccc(C(=O)/C=C/c4cc(OC)c(OC)c(OC)c4)c3)c(=O)[nH]2)cc1OC`, for which the growth was 34.3% (inactive).

As to `C=C[C@@H]1C[C@H](O)Cc2c(C)cc(C)cc2N1`, the growth is -19% (active).

As to `O=C(O)Cc1cccc(=O)c(O)c1C(=O)O`, the growth was 98.3% (inactive).

For `COc1cc(/C=C/C(=O)c2ccc(Nc3ncnc4cc(OC)c(OC)cc34)cc2)cc(OC)c1`, the growth is 63.2% (inactive).

Consider `COc1cc(/C=C/C(=O)c2cccc(-n3cc(-c4cc(OC)c(OC)c(OC)c4)[nH]c3=O)c2)cc(OC)c1OC`, for which the growth was -1.54% (active).

As for `COC1=C(OC)C(=O)C(CCCCCCCCCC[P+](c2ccccc2)(c2ccccc2)c2ccccc2)=C(C)C1=O`, the growth was -6.4% (active).

For `C=C[C@@H]1C[C@H](O)Cc2ccccc2N1`, the growth was -30.7% (active).

As to `CCN1C(=O)N(CC)C2C1NN=c1s/c(=C\c3cccnc3)c(=O)n12` (configuration not stated), the growth is 14.1% (inactive).

Consider `O=S(=O)(CC(O)(c1ccccc1)c1ccccc1)CC(O)(c1ccccc1)c1ccccc1`, for which the growth is 64.8% (inactive).

As to `CCN(CC)CCCC(C)Nc1c2ccc(Cl)cc2nc2cc(OC)c(OC)cc12` (configuration not stated), the growth is 15.5% (inactive).

As to `CCCCCCCCCCCC(=O)NCCC[N+](C)(C)CC(=O)[O-]`, the growth is 89.5% (inactive).

For the compound `CCOC(=O)/C(C#N)=C1/C(=O)Nc2ccccc21`, the growth is 67.1% (inactive).

As for `Cn1c(=O)c2[nH]c(C3CC=CCC3)nc2n(C)c1=O` (configuration not stated), the growth was 104% (inactive).

For `O=[N+]([O-])c1cc(S(=O)(=O)Oc2ccccc2)ccc1Cl`, the growth is -22.1% (active).

With `C=C(C)[C@@H]1C[C@H](O)Cc2cc(F)ccc2N1`, the growth was -62.7% (active).

For the compound `COc1ccc2c(c1)[nH]c(=O)c1c3cccc(F)c3cn21`, the growth is -17.5% (active).

For the compound `CN(C)c1nc2c(N)ncnc2n1C1OC(CO)C(O)C1O` (configuration not stated), the growth is 105% (inactive).

For the compound `N[C@H]1CN(C(=O)c2cc3cc(Br)c(F)c(F)c3[nH]2)C[C@@H]1O`, the growth is 97.2% (inactive).

`O=C1/C(=C/c2ccc(Cl)cc2)CN(Cc2cn(CCNc3ccnc4cc(Cl)ccc34)nn2)C/C1=C\c1ccc(Cl)cc1`: the growth is -7.97% (active).

As for `NC(=S)N/N=C1\CCCC(C(F)(F)F)C1` (configuration not stated), the growth is 45.5% (inactive).

Another assay has as its system MOLT-4 leukemia. Described as above. The settings on record: 10 µM unless noted.
Consider `O=c1cc(Cc2ccc([N+](=O)[O-])cc2)[nH]c(=O)[nH]1`, for which the growth was 94.9% (inactive).

Consider `Cc1csc(NC(c2ccccc2)c2c(C)nc3ccccn23)n1` (configuration not stated), for which the growth is 92.3% (inactive).

`Cc1ccc(/C=C2\CN(C(=O)CCN3CCC(=NO)CC3)C/C(=C\c3ccc(C)cc3)C2=O)cc1`: the growth is 3.31% (active).

Turning to `O=C1Nc2ccc3c(c2/C1=C\c1cc2c(cc1Br)OCO2)OCO3`, the growth was 35.7% (inactive).

As for `c1ccc(-c2nc(N3CCNCC3)c3nc(-c4ccccc4)oc3n2)cc1`, the growth was -34.6% (active).

Turning to `CCN(CC)c1ccc(CNc2ccnc3ccccc23)cc1`, the growth is 51.7% (inactive).

Consider `CN(CCCCN(C[C@H]1Cc2ncccc2CN1)[C@H]1CCCc2cccnc21)C1CCC(F)(F)CC1`, for which the growth was 91.4% (inactive).

Turning to `ClC(Cl)c1nc(-c2ccccc2)nc2cc(-c3ccccc3)nn12`, the growth was 101% (inactive).

As for `O=[N+]([O-])c1ccc(OCCCOc2ccccc2)cc1`, the growth was 94.6% (inactive).

For `N#C/C(=C1C=C/C(=N/O)C(Cl)=C/1)c1ccc(Cl)cc1`, the growth was 65.9% (inactive).

As for `CCCCC(CC)OC(=O)C(Br)CC` (configuration not stated), the growth was 95.4% (inactive).

With `C=C[C@@H]1C[C@@H]2Cc3c(C)cc(C)cc3N1O2`, the growth was -50.7% (active).

`C=C[C@@H]1C[C@@H]2Cc3ccccc3N1O2`: the growth is 28.9% (inactive).

Turning to `CC(=O)OC[C@]12CC[C@H]3[C@@H](C[C@H]4O[C@]45CC=CC(=O)[C@]35C)[C@]1(O)CC[C@@]2(O)[C@@](C)(O)C1CC(C)=C(C)C(=O)O1` (some centres not stated), the growth was 7.75% (active).

Regarding `CO[C@H]1NC(=O)N(S(=O)(=O)c2ccc(Cl)cc2)[C@@H]1OC`, the growth is 102% (inactive).

As for `COC(=O)c1cc2cc(-c3ccc(OC)cc3)cnc2[nH]1`, the growth was 22.8% (inactive).

As to `O=C(Nc1cccc(-n2cc(-c3ccncc3)c(-c3ccc(Cl)c(O)c3)n2)c1)Nc1cc(C(F)(F)F)cc(C(F)(F)F)c1`, the growth was -18.5% (active).

Regarding `COc1ccc(-c2cn(-c3cccc(C(=O)/C=C/c4cc(OC)c(OC)c(OC)c4)c3)c(=O)[nH]2)cc1OC`, the growth was 70.4% (inactive).

For the compound `C=C[C@@H]1C[C@H](O)Cc2c(C)cc(C)cc2N1`, the growth is -46.2% (active).

With `O=C(O)Cc1cccc(=O)c(O)c1C(=O)O`, the growth was 106% (inactive).

Turning to `COc1cc(/C=C/C(=O)c2ccc(Nc3ncnc4cc(OC)c(OC)cc34)cc2)cc(OC)c1`, the growth was 53.8% (inactive).

For `COc1cc(/C=C/C(=O)c2cccc(-n3cc(-c4cc(OC)c(OC)c(OC)c4)[nH]c3=O)c2)cc(OC)c1OC`, the growth was -16% (active).

Take `COC1=C(OC)C(=O)C(CCCCCCCCCC[P+](c2ccccc2)(c2ccccc2)c2ccccc2)=C(C)C1=O`: the growth is -33.8% (active).

Turning to `CCN1C(=O)N(CC)C2C1NN=c1s/c(=C\c3cccnc3)c(=O)n12` (configuration not stated), the growth is 26.5% (inactive).

Regarding `O=S(=O)(CC(O)(c1ccccc1)c1ccccc1)CC(O)(c1ccccc1)c1ccccc1`, the growth is 96.7% (inactive).

Take `CCN(CC)CCCC(C)Nc1c2ccc(Cl)cc2nc2cc(OC)c(OC)cc12` (configuration not stated): the growth is -8.8% (active).

On to `CCCCCCCCCCCC(=O)NCCC[N+](C)(C)CC(=O)[O-]`, for which the growth is 78.6% (inactive).

As to `CCOC(=O)/C(C#N)=C1/C(=O)Nc2ccccc21`, the growth was 138% (inactive).

As to `Cn1c(=O)c2[nH]c(C3CC=CCC3)nc2n(C)c1=O` (configuration not stated), the growth is 123% (inactive).

For the compound `O=[N+]([O-])c1cc(S(=O)(=O)Oc2ccccc2)ccc1Cl`, the growth is 19.4% (inactive).

On to `C=C(C)[C@@H]1C[C@H](O)Cc2cc(F)ccc2N1`, for which the growth was -28.3% (active).

Take `COc1ccc2c(c1)[nH]c(=O)c1c3cccc(F)c3cn21`: the growth was 36.3% (inactive).

Consider `CN(C)c1nc2c(N)ncnc2n1C1OC(CO)C(O)C1O` (configuration not stated), for which the growth was 111% (inactive).

Regarding `O=C1NN(C(=O)c2ccc(Cl)cc2)C(c2ccccc2)=N/C1=C\c1ccc(F)cc1`, the growth was 36.2% (inactive).

Take `N[C@H]1CN(C(=O)c2cc3cc(Br)c(F)c(F)c3[nH]2)C[C@@H]1O`: the growth was 98.1% (inactive).

On to `O=C1/C(=C/c2ccc(Cl)cc2)CN(Cc2cn(CCNc3ccnc4cc(Cl)ccc34)nn2)C/C1=C\c1ccc(Cl)cc1`, for which the growth is -20.7% (active).

As for `NC(=S)N/N=C1\CCCC(C(F)(F)F)C1` (configuration not stated), the growth is 74.5% (inactive).
